From PubChem BioAssay
Sampled rows, rich in hits. Any-hit rate of the full collection: about 3%.
hERG WT inh – blocks the wildtype human KCNH2 potassium channel | Q12809 | U2OS, BacMam KCNH2, thallium flux FluxOr; stronger effect = lower value | activity change, % at 1.84 µM | 340,000 tested, 0.37% active | AID 720551;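 active = maximum activity change below -70%; inconclusive = maximum activity change between -70% and -50%; inactive = maximum activity change above -50%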; also: % is scaled to controls: 0 for no effect and ±100 for the full control effect
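U2OS cells were transduced with wild-type KCNH2 virus (2.03 x 10^8 / mL) for 4 h at room temperature, then cultured overnight at 37 C. Thallium flux was read with FluxOr dye. Rate constants were normalized to DMSO controls.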
LDHA inh – inhibitors of human lactate dehydrogenase A; purified LDHA, NADH/diaphorase-resazurin fluorescence; stronger effect = lower value; AID 1347041; 480,000 tested, 0.15% active; activity change, % (values are at about 110 or 230 µM); P00338; in the data active = activity change below about -30%; inconclusive = mostly about -25% to -30%;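 also: plate controls were DMSO wells for no effect and wells without enzyme for full effect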
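Resorufin fluorescence (ex540/em590), read at 0 and 20 min after diaphorase/resazurin addition, reports the NADH left after a 5 min room-temperature reaction of 2 nM human LDH5 with 0.06 mM NADH and 0.2 mM pyruvate.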
Chronic BCR inh – chronic active BCR signaling inhibition; ABC-DLBCL IkBa-CBG/CBR reporter, luminescence ratio, 4 h; Potency, µM (top dose mostly 46.1 µM), inactives show at the highest dose activity change, negative = inhibition, usual class: inhibitors; 340,000 tested, 0.05% active; active = well fitted inhibition curve with a large enough effect in the signal ratio, with a control signal flat, not every such curve was filed as active; inconclusive = small, poorly fitted or top-dose-only effect, or effect the other way, or a change in a side signal; the % refers to the signal ratio;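 also: potency is read from the fitted curve at half-maximal effect; plate controls were basal doxycycline-induced cells for no effect and cells given 10 µM MG132 for full effect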
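Concentration-response series (up to 46 uM) were applied to TMD8 dual-reporter cells for 4 h at 37C with doxycycline. Green/red ratio, after filter-overlap correction, defined %Activity; red signal alone was normalised to basal cells and zero luminescence.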
12-LOX inh – blocks human arachidonate 12S-lipoxygenase; AID 1671190; purified 12hLO, xylenol orange hydroperoxide absorbance; P18054; Potency, µM (top dose mostly 108 µM), inactives show at the highest dose activity change, negative = inhibition, usual class: inhibitors; 580,000 tested, 1.1% active; active = well fitted inhibition curve with a large enough effect; inconclusive = small, poorly fitted or top-dose-only effect, or another doubt; inactive = no such curve, though single readings can be large or run the other way; also: potency is read from the fitted curve at half-maximal effect; % is scaled to controls: 0 for no effect and ±100 for the full control effect
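Purified human 12hLO at 150 nM in 25 mM Hepes, 0.01% Triton X-100, pH 7.0, preincubated 15 min at room temperature with compound. Reaction started with 40 uM arachidonic acid, 30 min at room temperature. Hydroperoxide measured by Fe-xylenol orange, 573/405 nm absorbance ratio.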
ClpP mod – qHTS Assay for Activators of ClpP | ATP-dependent Clp protease proteolytic subunit (Bacillus subtilis (strain 168)), P80244 | purified B. subtilis ClpP, FRET peptide cleavage, 20 min | Potency, µM (top dose mostly 57.5 µM), inactives show at the highest dose activity change, negative = active | 340,000 tested, 1.9% active | AID 651965, 2013; active = well fitted falling curve with a large enough effect; inconclusive = small, poorly fitted or top-dose-only effect; inactive = no such curve, though single readings can be large or run the other way; also: potency is read from the fitted curve at half-maximal effect; the source files actives as falling curves though it sought activators and does not explain the sign; nearly all actives have a fitted effect of over 65% in size
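Purified B. subtilis ClpP, 10 microg/mL final in Tris/HCl pH8 with KCl, BSA, glycerol and Tween-20, cleaved an Abz/nitrotyrosine-quenched decapeptide. Fluorescence (ex 320, em 430) was read at 0 and 20 min at room temperature. Delta was normalized to 5.8 microM ADEP and DMSO/no-enzyme controls.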
KCNH2 3.1 block – inhibitors of human KCNH2 3.1 potassium channel isoform | U2OS KCNH2 3.1, thallium flux FluxOr; stronger effect = lower value | activity change, % (tested at about 1.8 µM) | 340,000 tested, 0.95% active;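 active = maximum activity change below -70%; inconclusive = maximum activity change from -70% to -50%; inactive = maximum activity change above -50%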;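 also: thallium influx rate constant from kinetic fluorescence after stimulation buffer; % is scaled to controls: 0 for no effect and ±100 for the full control effect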
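Thallium flux read-out: FluxOr dye with Red40 quencher in HBSS/HEPES, 45 min at RT. Rate constants from kinetic reads were normalized to positive and negative DMSO controls. Cells: U2OS virally expressing the 3.1 isoform.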
The depositor's hits bear a star.

What do the screens show for `CCOC(=O)Cc1csc(N/C(=N/S(=O)(=O)c2cc(Br)ccc2OCC)c2ccccc2)n1`?
hERG WT inh: -261*; LDHA inh: -2; Chronic BCR inh: -6%; 12-LOX inh: 6%; ClpP mod: inconclusive; KCNH2 3.1 block: -170*

Results for COc1cc(NC(=O)c2cc3nc(-c4ccccc4)cc(-c4ccccc4)n3n2)cc(OC)c1OC ?
hERG WT inh: -5; LDHA inh: 2; Chronic BCR inh: -1%; 12-LOX inh: 4%; ClpP mod: -13%; KCNH2 3.1 block: -73*

What do the screens show for `COc1cc(NC(=S)NC(=O)c2ccc(C)cc2C)ccc1NC(=O)c1cccs1`?
hERG WT inh: -1; LDHA inh: -1; Chronic BCR inh: inconclusive; 12-LOX inh: 5µM*; ClpP mod: 1%; KCNH2 3.1 block: -17

How did c1ccc(-c2cn3c(n2)-c2ccccc2C3)cc1 do in these assays?
hERG WT inh: 19; LDHA inh: -1; Chronic BCR inh: inconclusive; 12-LOX inh: -2%; ClpP mod: 14µM*; KCNH2 3.1 block: -3

Results for Cc1ccc(NC(=O)N2CC(C)OC(C)C2)cc1[N+](=O)[O-] (stereo not given) ?
12-LOX inh: 0%

Results for COc1ccc(C2=NN(C(=O)C(C)(C)C)C(c3ccc4nccnc4c3)C2)cc1 (stereo not given) ?
LDHA inh: 1; 12-LOX inh: inconclusive

Results for O=C(NCc1ccccc1Cl)c1ccc2c(c1)NC(=O)C(CS(=O)(=O)Cc1ccc(F)cc1Cl)N2 (stereo not given) ?
LDHA inh: -5; Chronic BCR inh: -1%; 12-LOX inh: inconclusive; ClpP mod: 4%

How did CCCCn1cc2c(c1-c1cccc(C)c1)c(=O)n(C)c(=O)n2C do in these assays?
hERG WT inh: 2; LDHA inh: -2; Chronic BCR inh: 1%; 12-LOX inh: inconclusive; ClpP mod: -23%; KCNH2 3.1 block: 23

Results for O=C(CSc1ccc(Cl)cc1)Nc1cccc(-c2nc3ccccc3[nH]2)c1 ?
hERG WT inh: -3; LDHA inh: -9; Chronic BCR inh: 18%; 12-LOX inh: -26%; ClpP mod: 13µM*; KCNH2 3.1 block: -7

How did CCCCOc1ccc(/C=N/NC(=O)c2nnn(-c3nonc3N)c2CN2CCCCCC2)cc1 do in these assays?
hERG WT inh: -1; LDHA inh: -3; 12-LOX inh: 5%; ClpP mod: -9%; KCNH2 3.1 block: -81*

What do the screens show for `Cc1ccc(C(=O)ON=C2CCN(c3ccc([N+](=O)[O-])cc3)CC2)cc1`?
hERG WT inh: -109*; LDHA inh: 4; Chronic BCR inh: 7%; 12-LOX inh: -8%; ClpP mod: -3%; KCNH2 3.1 block: -103*

What do the screens show for `Cc1ccc2nsnc2c1NC(=O)c1ccc(C#N)cc1F`?
LDHA inh: 2; 12-LOX inh: inconclusive

Results for Cc1ccc(N(Cc2ccccc2)C(=O)c2ccc(F)c(S(=O)(=O)N3CCOCC3)c2)cc1 ?
hERG WT inh: -12; LDHA inh: -3; Chronic BCR inh: 1%; 12-LOX inh: -4%; ClpP mod: 1%; KCNH2 3.1 block: -93*

What do the screens show for `CCN1/C(=c2/s/c(=C3/C(=O)N(c4ccccc4)N=C3C)n(CC)c2=O)C=Cc2ccccc21`?
hERG WT inh: -7; LDHA inh: -8; 12-LOX inh: -16%; KCNH2 3.1 block: -14

How did Cc1cc(Br)ccc1OCCCCN1CCCCC1 do in these assays?
hERG WT inh: -30; LDHA inh: -24; Chronic BCR inh: -18%; 12-LOX inh: inconclusive; KCNH2 3.1 block: -89*

What do the screens show for `CCN(c1ccccc1)c1nc2c(c(=O)[nH]c(=O)n2C)n1CC(=O)O`?
LDHA inh: 3; 12-LOX inh: -4%

What do the screens show for `CCOc1ccc(/C=C2\SC(=S)N(N3C(=O)C4CC4C3=O)C2=O)cc1` (stereo not given)?
hERG WT inh: -6; LDHA inh: -6; Chronic BCR inh: 1%; 12-LOX inh: -8%; KCNH2 3.1 block: -99*
